For 99 molecules, activity, negative = inhibition and AC50 results are on record in PubChem BioAssay AID1851 (National Center for Advancing Translational Sciences (NCATS), 2009).

Where “and” joins values, the source holds several entries; their conditions need not be identical. Identical values can stand only once. About 5,800 (36%) of roughly 16,000 compounds were called active. About 23% were inconclusive and are not listed. Calls follow the shape of the dose curve; as a rule, active = well fitted curve in the direction sought with a large enough effect; inconclusive = small, poorly fitted or top-dose-only effect, or effect the other way; inactive = no such curve, though single readings can be large or run the other way. Some of the results follow.
% is scaled to controls: 0 for no effect and ±100 for the full control effect.

Cytochrome P450 2C19 (Homo sapiens), sequence (P33261 whole entry, looked up): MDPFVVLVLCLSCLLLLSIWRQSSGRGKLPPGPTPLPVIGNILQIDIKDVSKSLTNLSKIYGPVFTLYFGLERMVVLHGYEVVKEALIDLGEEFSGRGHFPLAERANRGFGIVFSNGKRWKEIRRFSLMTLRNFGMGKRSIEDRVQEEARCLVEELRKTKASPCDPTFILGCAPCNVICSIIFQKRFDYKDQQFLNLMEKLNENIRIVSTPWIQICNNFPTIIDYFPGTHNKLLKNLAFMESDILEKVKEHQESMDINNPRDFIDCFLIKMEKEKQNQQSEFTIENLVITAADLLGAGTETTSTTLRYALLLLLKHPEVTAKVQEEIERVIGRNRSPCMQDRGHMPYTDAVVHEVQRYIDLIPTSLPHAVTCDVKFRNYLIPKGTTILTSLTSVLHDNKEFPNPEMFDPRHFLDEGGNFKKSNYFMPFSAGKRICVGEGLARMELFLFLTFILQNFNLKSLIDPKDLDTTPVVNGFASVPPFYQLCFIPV

The assay has as its target Cytochrome P450 2C19 (Homo sapiens) (UniProt P33261). The assay is described as follows: Cytochrome panel assay with activity outcomes. As to conditions: recombinant CYP, pro-luciferin dealkylation, luminescence, p450-cyp2c19; series mostly up to 57.1 µM.
`CSCC[C@@H]1NC(=O)C/C=C\[C@@H](C)COC(=O)[C@@H](C)COC1=O`: the activity, negative = inhibition was 30.8% [at 11.4 µM] (inactive).
As a reminder, the AC50 is the concentration at which the activity in the assay is half-maximal. For `Cn1cccc1C(=O)N1CCC2(CC1)CCN(c1cccc(-c3ccccc3)c1)CC2`, the AC50 result is “inactive”.
`Cc1nc(SCC(=O)c2ccc(F)cc2)c([N+](=O)[O-])[nH]1`: the AC50 was 8.91 µM (active).
On to `COc1ccc(NC(=O)N2CCCC3(CCN(C(=O)c4cccc(F)c4)CC3)C2)cc1`, for which the AC50 entry is “inactive”.
As for `C=CCNC(=O)C1CCN(S(=O)(=O)CC)CC1`, the AC50 result is “inactive”.
`O=C(CSc1nnnn1-c1ccccc1)NCc1cccs1`: the AC50 was 0.891 µM (active).
Turning to `CC(C(=O)Nc1ccccc1Sc1ccccc1)N(c1ccccc1)S(C)(=O)=O` (centres undefined), the AC50 is 4.47 µM (active).
Same read-out and setting: next, `CC(C)(CO)[C@H](O)C(=O)NCCCO`: “inactive”; `O=c1c(-c2ccc(O)cc2)coc2cc(O)ccc12`: 10 µM (active).
On the same count and under the same terms, the value for `NCCC(=O)O` was “inactive”; that for `COc1ccc2c(c1)CCc1sc(NC(=O)c3ccc(C)cc3)nc1-2` was 3.55 µM (active); that for `CC(=O)N1CCN(S(=O)(=O)c2ccccc2)C1c1ccccc1` (centres undefined) was 11.2 µM (active).
Same read-out and setting: the value for `CCOCCCNC(=O)C1CCN(S(=O)(=O)N2CC(C)CC(C)C2)CC1` (centres undefined) was “inactive”.
With `O=c1c(-c2ccccc2)nc2cnc(N3CCNCC3)nc2n1-c1ccccc1`, the AC50 result was “inactive”.
Consider `CO[C@H]1C[C@@H]2C[C@H](O)C[C@@H](CC(=O)O[C@@H](/C=C\CC(C)C)C[C@@H]3CC[C@H](C)[C@@H](C1)O3)O2`, for which the activity, negative = inhibition is 2.79% [at 11.4 µM] (inactive).
For `Cc1noc(C)c1-c1nccc(N(C)Cc2ccco2)n1`, the AC50 is 1 µM (active).
For the molecule `COC(=O)[C@@]1(Cc2ccccc2)[C@@H]2C(=CC(=O)[C@H]2CC(=O)C(=O)N(C)C)CN1C(=O)c1ccccc1`, the AC50 result is “inactive”.
Take `CCC(C)NS(=O)(=O)c1ccc(NC(=O)CCC2CCCCC2)cc1` (centres undefined): the AC50 entry was “inactive”.
For the molecule `Cc1ccc(-c2nn3c(C)nnc3c3ccccc23)cc1S(=O)(=O)NCc1ccccc1`, the AC50 was 5.01 µM (active).
On the same count and under the same terms, the value for `O=C(N/N=C/c1ccco1)c1ccc(Br)o1` was “inactive”; that for `COc1ccccc1NC(=O)CC1COc2ccccc2O1` (centres undefined) was 7.08 µM (active).
On the same count and under the same terms, next, `Cc1ccc(C(=O)NN2CCOCC2)cc1`: “inactive”; `CCOc1cc(CC(=O)N[C@@H](CC(C)C)c2ccccc2N2CCCCC2)ccc1C(=O)O`: “inactive”.
Take `Cc1ccccc1OC1C(=O)N(Cc2ccc3c(c2)OCO3)C1c1sccc1C` (centres undefined): the AC50 was 1.12 µM (active).
With `Cc1nn(-c2nc3ccccc3[nH]2)c(N)c1-c1ccc(Cl)cc1`, the AC50 was 4.47 µM (active).
On the same count and under the same terms, the value for `CC1CCCC(C)N1C(=O)c1cc(-c2ccc(Cl)c(Cl)c2)on1` (centres undefined) was 11.2 µM (active).
`COC(=O)N1CCC2(CCN(C(=O)NC(C)C)CC2)CC1`: the AC50 entry is “inactive”.
Still for that read-out and setting: the value for `COc1ncc2nc(-c3cccs3)c(=O)n(-c3ccccc3)c2n1` was “inactive”; that for `O=C(C(NS(=O)(=O)c1cccs1)c1ccccc1)N1CCN(c2ccccc2)CC1` (centres undefined) was 1.41 µM (active).
The same measure, in the same setting: the value for `Cc1nonc1NC(=O)N1CCCC1` was “inactive”; that for `Clc1ccccc1-c1nc(-c2ccccc2)n[nH]1` was 17.8 µM (active); that for `C[C@@H](C(=O)Nc1ccc2ccccc2c1)[C@@H]1C[C@@]1(C)[C@@H](N)c1ccccc1` was “inactive”.
Still for that read-out and setting: the value for `NCCS(=O)O` was “inactive”; that for `Cc1cc(C(=O)CSC(=S)SC(C)(C)C)ccc1Cl` was 1 µM (active).
`C[N+]1(C)CCC(=C(c2ccccc2)c2ccccc2)CC1`: the activity, negative = inhibition is 3.56% [at 25.6 µM] (inactive).
For `Nc1ncnc2c1ncn2C1CCCC1`, the AC50 result is “inactive”.
The same measure, in the same setting: the value for `NC(=O)c1ccc(C2SCC(=O)N2Cc2ccccc2)cc1` (centres undefined) was 10 µM (active); that for `CC(C)=CCC1=C(OCC(=O)O)C(=O)c2ccccc2C1=O` was 1.26 µM (active).
On to `C[C@H]1[C@H](C)OC(=O)C[C@H](O)C[C@H](O)C[C@H](O)CC[C@H](O)[C@H](O)CC(=O)C[C@H](O)[C@H](C(=O)O)[C@H](O)C[C@H](O[C@@H]2O[C@@H](C)[C@H](O)[C@@H](N)[C@@H]2O)C=CC=CC=CC=CCCC=CC=C[C@@](C)(O)[C@H]1O`, for which the activity, negative = inhibition is 33.3% [at 11.4 µM] (inactive).
With `CC1(C)S[C@@H]2[C@H](NC(=O)[C@@H](NC(=O)N3CCNC3=O)c3ccccc3)C(=O)N2[C@H]1C(=O)O`, the activity, negative = inhibition was 6.12% [at 25.6 µM] (inactive).
On to `CC(=O)OCC(=O)[C@]12OC(C)(C)O[C@@H]1C[C@H]1[C@H]3CC=C4C[C@@H](O)CC[C@]4(C)[C@H]3CC[C@]12C`, for which the activity, negative = inhibition was 4.13% [at 11.4 µM] (inactive).
As for `CCCN[C@@H](C)C(=O)Nc1c(C)csc1C(=O)OC`, the AC50 result is “inactive”.
In the case of `Nc1nc(Br)c2ccccc2c1-c1ccc(F)cc1`, the AC50 was 2.82 µM (active).
Regarding `CCOC(=O)c1c(NC(=O)Nc2ccccc2)sc(C)c1C`, the AC50 is 5.01 µM (active).
For `COC(=O)Cn1c(=O)c2c(nc(Br)n2Cc2ccccc2Cl)n(C)c1=O`, the AC50 is 0.891 µM (active).
Regarding `CC(C)(C)S(=O)(=O)c1cnc2c(-c3ccc(F)cc3)cnn2c1N`, the AC50 is 11.2 µM (active).
Same read-out and setting: next, `O=C(CNC(=O)c1cccs1)NCC(=O)OCc1ccc(Cl)cc1Cl`: 5.01 µM (active); `O=C(NC1CCCCC1)C(Cc1ccccc1)N1C(=O)C2C3CCC(C3)C2C1=O` (centres undefined): 11.2 µM (active); `N#Cc1ccccc1NC(=O)Nc1cccs1`: “inactive”.
The same measure, in the same setting: next, `Clc1ccc2[nH]cc(-c3nnnn3-c3ccccc3)c2c1`: 1.12 µM (active); `COc1ccc(C(=O)N2CCC[C@@]3(CCN(C(=O)Nc4ccccc4)C3)C2)cc1`: “inactive”.
As for `O=C(CSc1nnc(-c2ccncc2)n1Cc1ccccc1)Nc1nccs1`, the AC50 is 1.78 µM (active).
On the same count and under the same terms, next, `COc1ccc(NC(=O)N2CCC3(CC2)CCN(C(=O)c2csnn2)CC3)cc1`: “inactive”; `COC(=O)[C@H]1C[C@@H]1[C@H](NC(C)=O)c1ccccc1`: “inactive”.
On the same count and under the same terms, next, `CC(C)(C)C(=O)NNC(=O)CCCOc1ccc(Cl)cc1Cl`: 11.2 µM (active).
For `CN1CCN2c3ncccc3Cc3ccccc3C2C1` (centres undefined), the AC50 was 0.0501 µM (active).
As for `C=C(C)c1cccc(C(C)(C)NC(=O)Nc2cc(C)ccc2OC)c1`, the AC50 is 3.98 µM (active).
For the molecule `CC(C)NC[C@@H](O)COc1cccc2ccccc12`, the AC50 entry was “inactive”.
Regarding `CC(C)CO[C@H](c1ccc2c(c1)OCO2)[C@H](C)Br`, the AC50 was 0.0631 µM (active).
The same measure, in the same setting: next, `Nc1nc(N)c(-c2cccc(C(F)(F)F)c2)c(Cc2cccc(C(F)(F)F)c2)n1`: 2.51 µM (active); `O=C(Nc1ccc(S(=O)(=O)N2CCCCC2)cc1)c1ccc(CN2CCc3ccccc3C2)cc1`: 7.94 µM (active); `CC(C)(C)NC[C@H](O)c1cc(O)cc(O)c1`: “inactive”.
On the same count and under the same terms, next, `C[C@H](NCCc1ccc(O)cc1)[C@@H](O)c1ccc(O)cc1`: “inactive”.
As to `O=C1C[C@@H](O)[C@@H](O)[C@H]2[C@@H]3C(=O)N(c4cccc(Oc5ccccc5)c4)C(=O)[C@@H]3CC[C@H]12`, the activity, negative = inhibition was 5.15% [at 11.4 µM] (inactive) and -20.4% [at 11.4 µM] (inactive).
Take `COc1ccc(NC(=O)c2cc3n(n2)C(C(F)(F)F)CC(c2ccc4c(c2)OCO4)N3)cc1OC` (centres undefined): the AC50 entry was “inactive”.
For the molecule `Cn1c(SCC(=O)N2CCN(S(=O)(=O)c3ccccc3)CC2)nc2ccccc21`, the AC50 was 15.8 µM (active).
In the case of `O=C(O)[C@@H]1[C@@H](C(=O)Nc2ccccc2)[C@@H]2C=C[C@@H]1O2`, the activity, negative = inhibition was -3.64% [at 11.4 µM] (inactive).
Turning to `CCN(CC)CCN1C(=O)c2cccc3cc(N)cc(c23)C1=O`, the activity, negative = inhibition was 44.4% [at 11.4 µM] (inactive).
Turning to `COc1cccc(Nc2ncc(C(=O)O)c3ccccc23)c1`, the AC50 result was “inactive”.
In the case of `CCCCNC(=S)NNC(=O)c1csc2c1CCC(C)C2` (centres undefined), the AC50 was 3.98 µM (active).
For `Clc1cccc(CSc2nnc(-c3sccc3-n3cccc3)o2)c1`, the half-maximal activity concentration (AC50) is 1.58 µM (active).
Same read-out and setting: next, `CC[C@H](CO)NCCN[C@@H](CC)CO`: “inactive”; `O=C(Nc1cccnc1Cl)C1c2ccccc2Oc2ccccc21`: 0.794 µM (active); `Cc1ccccc1OCC(=O)OC1CCN(C)CC1`: “inactive”.
Consider `CCCc1cc2c(cc1NC(=O)c1ccccc1C)OCO2`, for which the AC50 was 0.178 µM (active).
With `O=C(COc1ccc(-c2ccccc2)cc1)N/N=C/c1ccccc1Br`, the AC50 is 2.51 µM (active).
Same read-out and setting: next, `O[C@@H](c1ccccc1)C1CCN(CCc2ccccc2)CC1`: “inactive”; `CCOC(=O)c1oc2nc(CC(C)C)c3c(c2c1N)CCC3`: 11.2 µM (active).
Still for that read-out and setting: next, `CCNc1ncc2nc(-c3ccccc3)c(=O)n(C)c2n1`: “inactive”.
In the case of `O=C(Nc1cccc(C(F)(F)F)c1)C1CCCN1S(=O)(=O)c1cccc2cccnc12` (centres undefined), the AC50 was 11.2 µM (active).
On to `COC(=O)[C@@]1(Cc2ccc(F)cc2)[C@H]2c3cc(C(=O)N4CCCC4)n(CCc4c[nH]c5ccccc45)c3C[C@H]2CN1C(=O)c1ccccc1`, for which the AC50 was 10 µM (active).
For the molecule `Cc1ccc(Cl)c(Nc2ccccc2C(=O)O)c1Cl`, the AC50 result was “inactive”.
On to `CN1CCN(C(c2ccccc2)c2ccccc2)CC1`, for which the AC50 result was “inactive”.
As to `Cc1nn(Cc2c(F)c(F)c(F)c(F)c2F)c(C)c1NC(=O)c1cccc(COc2ccc(Cl)cc2)c1`, the AC50 is 14.1 µM (active).
For the molecule `COc1cccc(C(=O)NCCN2CCN(c3ccc(Cl)cc3)CC2)c1`, the AC50 entry was “inactive”.
The same measure, in the same setting: the value for `CC(C)(C)NC[C@H](O)COc1cccc2c1CCC(=O)N2` was “inactive”.
On the same count and under the same terms, next, `CCC(Sc1ncccc1C(=O)O)C(=O)N1CCOCC1` (centres undefined): “inactive”.
Take `Cc1cc(OCCn2cc(/C(N)=N/O)c3ccccc32)ccc1Cl`: the AC50 was 0.708 µM (active).
With `C1CCN(CC[C@@H]2CCCCN2)CC1`, the activity, negative = inhibition is 0.696% [at 11.4 µM] (inactive).
Regarding `O=C(Nc1ccc2c(c1)nc1n2CCN(C2CCCCC2)C1)NC1CCCCC1`, the AC50 was 14.1 µM (active).
Still for that read-out and setting: the value for `FC(F)(F)c1ccccc1-n1ccnc1` was “inactive”.
`Cc1cnc(CNc2cc(-c3ccoc3)ncn2)cn1`: the AC50 result is “inactive”.
In the case of `Cn1c(=O)c2c(-c3cccc(F)c3)c3c(nc2n(C)c1=O)-c1ccccc1C3O` (centres undefined), the AC50 result is “inactive”.
In the case of `CC1CCCC(n2c(=S)[nH]c3ccccc3c2=O)C1C` (centres undefined), the AC50 is 0.1 µM (active).
Take `CS(=O)(=O)Nc1cccc(-c2ccc3ncnc(NCc4cccs4)c3c2)c1`: the AC50 was 15.8 µM (active).
Still for that read-out and setting: next, `O=C(CCCc1ccccc1)N1CCN(c2ccc([N+](=O)[O-])cc2)CC1`: 8.91 µM (active).
On to `Cc1cc(Cl)ccc1Oc1ncc(-c2ccc(Cl)cc2)cn1`, for which the AC50 is 2.51 µM (active).
For `O=C(CCc1ccccc1)NNC(=O)C1CCCCC1`, the AC50 was 25.1 µM (active).
The same measure, in the same setting: next, `Clc1ccc(CO[C@@H](Cn2ccnc2)c2ccc(Cl)cc2Cl)cc1`: 0.0631 µM (active).
